Laboratory results from PubChem BioAssay.
Unmarked numbers belong to inactive results. The rule behind the calls is not given here.

molecular target: Pantothenate synthetase (Mycobacterium tuberculosis (strain ATCC 25618 / H37Rv)) (UniProt P9WIL5); assay: Coupled enzyme confirmation of inhibitors against recombinant Mtb PanC (AID 375); details: coupled enzyme assay; at 10 µM, hits give high values;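 note: 0% = full reaction with vehicle and 100% = no enzyme background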
Sequence (P9WIL5 whole entry, looked up): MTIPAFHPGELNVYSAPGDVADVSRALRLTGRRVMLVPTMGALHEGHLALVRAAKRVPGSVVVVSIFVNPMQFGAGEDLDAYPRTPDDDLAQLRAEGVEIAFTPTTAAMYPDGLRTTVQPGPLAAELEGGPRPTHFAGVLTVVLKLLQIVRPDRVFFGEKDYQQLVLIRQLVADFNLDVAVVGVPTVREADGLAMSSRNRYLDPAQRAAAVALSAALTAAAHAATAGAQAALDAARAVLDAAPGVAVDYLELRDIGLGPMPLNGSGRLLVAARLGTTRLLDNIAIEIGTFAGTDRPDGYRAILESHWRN

In order of falling inhibition:
1. c1coc(-c2nnc(-c3cccs3)o2)c1  16%
2. C/C(=C\c1ccco1)C1C(C#N)=C(N)OC2=C1C(=O)CC(C)(C)C2 (stereo not given)  12%
3. CCN1CCN(C(c2cccs2)C(C)NC(=O)c2ccccc2)CC1 (stereo not given)  12%
4. O=C(c1cccc(C(=O)N2CCN(c3ccc(F)cc3)CC2)c1)N1CCN(c2ccc(F)cc2)CC1  10%
5. COc1ccc2c(=O)c3c(=O)n(Cc4ccco4)c(-c4cc(OC)c(OC)c(OC)c4)nc3oc2c1  5%
6. N=c1sc2ccccc2n1-c1ccccc1  3%
7. CC1CC(=O)c2cnc(NCC3CCCO3)nc2C1 (stereo not given)  3%
8. O=C(NCC1CCCCN1)c1cc(OCC(F)(F)F)ccc1OCC(F)(F)F (stereo not given)  3%
9. CCn1ncc(Cl)c1C(=O)Nc1ccncc1  3%
10. Cc1nc2ccccc2c(=O)n1/N=C/c1ccncc1  3%
11. COc1ccc2nc(NC(=O)CSc3nnc(-c4ccoc4C)n3C)sc2c1  2%
12. O=C(NCc1ccc(F)cc1)c1cc2ccccn2n1  1%
13. CCOCCCNC(=O)c1ccc2c(c1)N(Cc1ccccc1)C(=O)CS2=O (stereo not given)  0%
14. COc1ccc(C(=O)Nc2ccc(Cl)c(Cl)c2)c(OC)n1  0%
15. Nc1ncnc(Nc2ccccc2C(F)(F)F)n1  0%
16. COC(=O)Cn1cnc2c(nnn2-c2ccc(C)cc2)c1=O  0%
17. COc1ccc(C2C(C(=O)N3CCCC3)c3cc(OC)c(OC)cc3C(=O)N2C)cc1 (stereo not given)  0%
18. COc1ccc(C)cc1NCc1cccc(OC)c1OC  0%
19. O=C(C1CC1)N1CCc2cc(S(=O)(=O)N(CCO)Cc3ccccc3)ccc21  0%
20. Cc1onc(-c2ccccc2)c1C(=O)N[C@@H]1C(=O)N2[C@@H]1SC(C)(C)[C@@H]2C(=O)O  0%
21. CCOC(=O)c1cnc(-n2cc(C)cn2)nc1Nc1ccccc1OC  0%
22. Cn1c(=O)c2c(nc(NCC3CCCO3)n2C)n(C)c1=O (stereo not given)  0%
23. COc1cccc(N2CCN(Cc3nc(N)nc(Nc4ccccc4OC)n3)CC2)c1  0%
24. Cc1cc(C)nc(NC(=O)c2ccc(OC(C)C)cc2)n1  0%
25. O=C1CCCc2c1nn(-c1ccccc1)[n+]2[O-]  0%
26. CCOc1ccc(C2C(C#N)=C(N)Oc3cc(C)n(CCN(C)C)c(=O)c32)cc1OCC (stereo not given)  0%
27. COc1cc(-c2nnc(SCc3c(F)cccc3Cl)o2)cc(OC)c1OC  0%
28. Nc1cc(N)nc(SCc2ccccc2)n1  0%
29. Cn1c(CSc2nc3ccccc3s2)nnc1SCC(=O)NCCN1CCOCC1  0%
30. CCOCCCNC(=O)C1CCN(S(=O)(=O)N(CC(C)C)CC(C)C)CC1  0%
31. Cc1cc(C)cc(OCC(=O)NC2=NCCS2)c1  0%
32. CCS(=O)(=O)N1CCCC(c2nc(-c3cccc(OC)c3)no2)C1 (stereo not given)  0%
33. CCn1cc(C(=O)NCc2ccccc2OC)c(=O)c2cc(S(=O)(=O)N(C)C)ccc21  0%
34. O=[n+]1cc(-c2ccc(F)cc2)n([O-])c2c1CCC2  0%
35. Cc1c(C#N)c2ccccc2n1CC(=O)N1CCc2ccccc2C1  0%
36. COCCNC(=O)C(C)OC(=O)c1nsc(Cl)c1Cl (stereo not given)  0%
37. O=S(=O)(c1ccc2nc(Cc3cccc(C(F)(F)F)c3)[nH]c2c1)N1CCOCC1  0%
38. N#CC(C(=O)NCCc1ccccc1)c1nc2ccccc2nc1N1CCOCC1 (stereo not given)  0%
39. COc1ccc(N2CCN(C(=O)c3c(-c4ccccc4)noc3C)CC2)cc1  0%
40. CCOC(=O)c1cc(C)n(CCCN2CCOCC2)c1C  0%
